Most compounds without a hit are left out; they make up all but 19% or so of the library.
TDP1 cell CPT: growth inhibition of DT40 Tdp1-/-;hTDP1 cells with camptothecin (screen for TDP1 inhibitors); chicken DT40 Tdp1-/-;hTDP1 cells + 20 nM CPT, ATP luminescence, 48 h; Potency, µM (series often up to 46.2 µM), for inactives: at the top dose activity change, negative = growth inhibition, usual class: inhibitors; hit rate 12% among 420,000; AID 686979; note: potency is the fitted concentration of half-maximal effect; nearly all actives have a fitted effect of over 55% in size
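Chicken DT40 Tdp1-/- cells complemented with human TDP1, 400 cells/well, exposed to compounds plus 20 nM camptothecin for at least 48 h at 37 C; viability read as ATP content by CellTiter-Glo luminescence.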
IL1B secr inh: inhibitors of inflammasome signaling (IL-1 beta secretion); activity change, % at 57.5 µM; THP-1 LPS/ATP IL-1B secretion, AlphaLISA, 16 h; hits give low values; hit rate 4.7% among 360,000; in the data active = activity change below about -50%; inconclusive = mostly about -30% to -49%
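THP-1 cells pretreated 1 hr with compounds (up to 57.5 uM final), then stimulated with LPS (250 ng/mL final) plus ATP (1.25 mM final); secreted IL-1B measured by AlphaLISA after 16 hr, decreased signal indicating inhibition.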
HT1080 IDH1KD tx: toxicity to HT-1080 IDH1 knockdown cells (counter line); HT-1080 IDH1 knockdown viability, ATP luminescence, 48 h; hit rate 2% among 360,000; Potency, µM (highest dose often 46.1 µM), inactives show at the highest dose activity, negative = toxicity, most hits filed as cytotoxic;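 note: potency is the fitted concentration of half-maximal effect; 0% = DMSO wells and -100% = cell-free medium wells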
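In this qHTS, HT-1080 cells depleted of IDH1 are exposed for 48 h at 37 °C to compound titrations. Toxicity is scored from CellTiter-Glo luminescence, with DMSO as full viability and medium alone as none.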
TDP1 cell noCPT: qHTS for Inhibitors of human tyrosyl-DNA phosphodiesterase 1 (TDP1): qHTS in cells in absence of CPT; AID 686978, 2013; DT40 Tdp1-/- hTDP1 cells, no CPT, ATP luminescence, 48 h; Potency, µM (top dose mostly 46.2 µM), for inactives: at the highest dose activity change, negative = growth inhibition, hits mostly inhibitors; hit rate 15% among 420,000; note: potency is the fitted concentration of half-maximal effect; nearly all actives have a fitted effect of over 55% in size
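Chicken DT40 Tdp1-/- cells stably complemented with human TDP1 were seeded at 400 cells/well with DMSO in place of 20 nM camptothecin. After compound pinning, cells grew at least 48 hr at 37 °C; viability read by CellTiter-Glo luminescence.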
HT1080-NT tox: kills 2HG-producing HT-1080-NT fibrosarcoma cells. HT-1080-NT fibrosarcoma viability, CellTiter-Glo ATP luminescence, 48 h. Potency, µM (highest dose often 46.1 µM), for the others: at the highest dose activity, negative = less viability, usual class: cytotoxic. hit rate 1.6% among 360,000. AID 686970;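 note: NT is the 2HG producing partner of a matched IDH1 knockdown line; potency is the fitted concentration of half-maximal effect; 0% = DMSO-treated cells and -100% = media-only wells without cells; nearly all actives have a fitted effect of over 55% in size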
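Fibrosarcoma NT cells, 750 per well in 5% FBS RPMI, were exposed to compound for 48 hours. Viability: CellTiter-Glo luminescence.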
ELG1 repair inh: blocks ELG1-dependent DNA repair in HEK293T cells; Potency, µM (series often up to 46.1 µM), inactives show top-dose activity change, negative = inhibition, actives largely listed as inhibitors; AID 504467; HEK293T ELG1-luciferase reporter, luminescence, 16 h; DNA damage induced by 5-fluorouridine; hit rate 2.3% among 330,000; note: potency is the fitted concentration of half-maximal effect; nearly all actives have a fitted effect of over 55% in size
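Step one: seed 2,000 cells per well. Step two: pin-transfer compound or DMSO alongside 5-fluorouridine. Step three: incubate 16 hr, 37 °C, 5% CO2. Step four: add ONE-Glo, wait 30 min, read luminescence.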
Starred values were filed as active, the others as inactive; ? = inconclusive; / = no result shown. Unless noted, calls come from the whole dose curve; as a rule, active = well fitted curve in the direction sought with a large enough effect; inconclusive = small, poorly fitted or top-dose-only effect, or another doubt; inactive = no such curve, though single readings can be large; an effect the other way counts as inactive or inconclusive. Unless noted, % is set by controls: 0 for no effect and ±100 for the full control effect.

SMILES	TDP1 cell CPT	IL1B secr inh	HT1080 IDH1KD tx	TDP1 cell noCPT	HT1080-NT tox	ELG1 repair inh
CCCCNC(=S)Nc1cccc2cnccc12	13µM*	3	-20%	23µM*	-21%	?
COc1ccc(N2CCN(C(CNC(=O)c3ccc4c(c3)OCO4)c3cccnc3)CC2)cc1 (stereo not given)	-26%	-2	5%	?	7%	1%
COc1ccc(CCNC(=O)c2ccc3c(c2)nc2n3CCOC2)cc1OC	3%	/	/	4%	/	/
CCNc1ncc2nc(-c3cn(C)c4ccccc34)c(=O)n(-c3ccccc3)c2n1	5%	/	/	-5%	/	/
CC(=O)NC(=C(Cl)Cl)S(=O)(=O)c1ccccc1	12µM*	-100*	-6%	8.2µM*	-6%	?
N=c1c(S(=O)(=O)c2ccccc2)cc2c(=O)n3ccccc3nc2n1C1CCCCC1	26µM*	?	?	15µM*	?	/
COc1ccc(N(C)S(=O)(=O)c2cccc(C(=O)NC3CCCC(C)C3C)c2)cc1 (stereo not given)	?	3	-2%	?	1%	?
COc1ccc(S(=O)(=O)N(C(=O)c2ccncc2)c2ccc3oc4c(c3c2)CCCC4)cc1	18µM*	23	?	21µM*	-21%	?
COc1ccc(-c2ccc3c(c2)C2CC3CCN2S(=O)(=O)c2ccccc2C)cc1 (stereo not given)	?	53	-9%	16µM*	2%	/
CCNc1cc2n(c(=O)n1)CCc1cc(OC)c(OC)cc1-2	0%	-12	3%	-17%	0%	?
COc1ccc(C(=O)N2CCC3(CC2)CN(c2ccncc2)C3)cc1	-17%	/	/	?	/	/
O=C(O)C1CC=CCC1C(=O)NC1CCCCC1 (stereo not given)	-7%	-6	11%	-6%	6%	-7%
N#Cc1ccc(S(=O)(=O)N2CCN(c3nc(-c4ccccc4)nc4ccccc34)CC2)cc1	-15%	/	25%	?	22%	/
N[C@@H](C(=O)N[C@@H]1C(=O)N2C(C(=O)O)=C(Cl)CC[C@H]12)c1ccccc1	-1%	/	/	-19%	/	/
[O-][n+]1c2ccccc2c2n1CCN1CCOC21c1ccc(Cl)cc1 (stereo not given)	2.1µM*	21	-1%	7.3µM*	-3%	?
Cc1ccc(NC(=O)COc2coc(CN3CCc4ccccc43)cc2=O)c(C)c1	?	-19	6%	15µM*	16%	-7%
CCCCN(CC)C(=O)CSc1nc2c(sc3ccccc32)c(=O)n1CCc1ccccc1	?	/	/	5.2µM*	/	/
OC(c1ccccc1)(c1ccccc1)C1CCN(CCCOc2ccc(F)cc2)CC1	?	-53*	23µM*	?	21µM*	/
COC(=O)c1nc(N2CCN(S(=O)(=O)c3ccc(C)cc3)CC2)c2ccccc2n1	?	/	11%	18µM*	3%	/
COc1ccc(F)cc1-c1cc(NC=O)c2ncc(-c3cccc(C(F)(F)F)c3)n2c1	5.2µM*	3	5.2µM*	4.6µM*	?	/
COc1cc(CNC(C)C23CC4CC(CC(C4)C2)C3)ccc1OCC(=O)NC(C)(C)C (stereo not given)	-107%	-88*	23µM*	21µM*	?	-18%
CC(C)N(c1ccccc1)c1ccc(NC(=O)C2CCCO2)cc1 (stereo not given)	?	-9	-1%	16µM*	14%	-3%
Cc1ccc(N2C(S)=C(C#N)C(=O)NC2c2cccs2)cc1 (stereo not given)	15µM*	-10	-6%	13µM*	-8%	19%
CCOc1ccc(C(=O)N(Cc2cc(OC)c(OC)c(OC)c2)c2ccccn2)cc1	15µM*	/	/	21µM*	/	/
COc1ccccc1CN1COc2ccc3c(oc(=O)c4ccccc43)c2C1	?	/	/	23µM*	/	/
SMILES	TDP1 cell CPT	IL1B secr inh	HT1080 IDH1KD tx	TDP1 cell noCPT	HT1080-NT tox	ELG1 repair inh
O=S(=O)(N/N=C/c1ccccc1F)c1ccccc1	18µM*	1	6%	23µM*	11%	9%
CCc1cccc(OCCCCNCCOC)c1	-10%	-7	2%	-28%	-10%	-8%
CCN(CC)CCNC(=O)c1cc(Br)c(N)cc1OC	-7%	7	-16%	-18%	-1%	6%
CCC(C)c1ccc(S(=O)(=O)N2CCN(c3ccccn3)CC2)cc1 (stereo not given)	-12%	4	2%	-24%	1%	0%
CS(=O)(=O)N1N=C(c2ccc(Br)cc2)CC1c1cccs1 (stereo not given)	21µM*	-22	-2%	26µM*	-5%	?
CCCCN1CC[C@@H]2C=CC[C@H](C(=O)OC)[C@@H]2C1=O	-16%	10	13%	-5%	6%	3%
COc1ccc([C@H]2CC(=O)C=C(c3cccc(C(C)C)c3)C2)cc1OC	21µM*	-51*	-2%	16µM*	-16%	?
COc1ccc(CCNc2oc(COc3ccccc3Cl)nc2C#N)cc1OC	?	-21	-13%	?	-1%	23µM*
CCc1ccccc1NC(=O)CNC(=O)c1ccc(OCc2cn3ccccc3n2)cc1	?	31	-10%	-21%	-2%	?
CC1(C)C(=O)NC2=C1C(=O)C(=O)c1ccccc12	1.3µM*	/	/	0.94µM*	/	/
COc1ccccc1C(=O)NC(=S)Nc1ccc(NC(=O)c2ccco2)cc1	-22%	5	-19%	?	0%	-1%
CC1=NN(c2nc(N)nc(/C(C#N)=C/c3ccc([N+](=O)[O-])o3)n2)C(C)(C)C1	0.58µM*	-16	?	0.46µM*	-3%	/
Cc1cccc(NC(=O)c2cc[n+]([O-])cc2)c1C	-2%	3	0%	5%	4%	23%
O=c1c(-c2cc(F)cc(F)c2)nc2cnc(N3CCOCC3)nc2n1C[C@H]1CCCO1	9%	/	/	13%	/	/
CCCCOc1ccc(NC(=S)Nc2cc(C)nc(SCCCC)n2)cc1	5.8µM*	11	23%	2.9µM*	18%	23%
OC(c1cccnc1)c1nc(/C=C/c2ccc(C(F)(F)F)cc2)cs1 (stereo not given)	21µM*	11	-25%	2.6µM*	-19%	/
COc1cc(COC(=O)Oc2ccc(CNC(C)=O)cc2OC)c([N+](=O)[O-])cc1OC	2%	12	0%	-5%	10%	10%
Cc1ccc(C)c(C(=O)NC(C)c2ccc(-n3ccnc3)cc2)c1 (stereo not given)	6%	-6	-10%	-19%	-2%	0%
O=C(COc1ccccc1Cl)NC1CC1	0%	0	6%	12%	23%	45%
CC(NC(=O)C1CCN(S(=O)(=O)c2ccc3c(c2)oc(=O)n3C)CC1)c1ccccc1 (stereo not given)	-24%	/	/	-29%	/	/
